Test results as given in PubChem BioAssay (NCATS).
Records with an inconclusive call do not appear. A call without a number means that no potency is given here. Active and inactive are the calls of the source. Calls follow the shape of the dose curve; as a rule, active = well fitted cell-killing curve with a large enough effect; inconclusive = small, poorly fitted or top-dose-only effect; inactive = flat fitted curve, though single readings scatter. Numbered stars: 1 amine (or outer) side, 2 acyl side, 3 side chain; on linkers, the order of the positions; unused ones are H or OH. Bridge positions count the residues as written; N and C are the ends. Square brackets hold non-standard residues; d marks the D form. Peptide text beside a SMILES is read from it. I, II: the chains in the order shown. Actinocin(9to1) = Cc1c2oc3c(C)ccc(C(=O)[*:1])c3nc-2c(C(=O)[*:2])c(N)c1=O; NMeV = CN[C@H](C(=O)O)C(C)C; Sar = CNCC(=O)O

Tests used:
[1] = Cell Viability - LYMP2-025 (AID 976);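 also: cells exposed to compound for 24 h at 37 °C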
Summary of the method: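 In qHTS format, LYMP2-025 lymphoblastoid cells in complete culture medium received compound for 24 hr; ATP-based CellTiter-Glo signal gave viability, with AC50 derived by Hill equation.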

[2] = Cell Viability - LYMP2-002 (AID 977);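 also: compound exposure lasted 24 h at 37 °C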
Summary of the method: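 Cytotoxicity is scored as concentration-dependent loss of cellular ATP in a human lymphoblastoid line after 24 hr compound treatment at 37 C. AC50 is obtained by modelling concentration-response data with the Hill equation.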

[3] = Cell Viability - LYMP2-007 (AID 979);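 also: cells exposed to compound for 24 h before reading; nearly all actives have a fitted effect of over 60% in size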
Summary of the method: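 Acute toxicity is scored as a concentration-dependent fall in intracellular ATP in human lymphoblastoid cells treated 24 hr at 37 C, measured by luciferase luminescence; Hill-equation modelling yields AC50.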

[4] = Cell Viability - LYMP2-008 (AID 980); also: nearly all actives have a fitted effect of over 60% in size
Summary of the method: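 Acute cytotoxicity is scored as concentration-dependent loss of cellular ATP in a human lymphoblastoid line after 24 hr treatment at 37 C. ATP is quantified by luciferase luminescence.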

[5] = Cell Viability - LYMP2-012 (AID 982);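 also: cellular ATP by luciferase luminescence where a drop means cytotoxicity; cells exposed to compound for one day before reading; nearly all actives have a fitted effect of over 55% in size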
[6] = Cell Viability - LYMP2-014 (AID 983);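 also: cells exposed to compound for 24 h at 37 °C; nearly all actives have a fitted effect of over 50% in size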
Summary of the method: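 Decrease in intracellular ATP after 24 hr treatment at 37 C, measured by luciferase luminescence, indicated cytotoxicity. Concentration-response data were fitted with the standard Hill equation to give AC50.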

[7] = Cell Viability - LYMP2-016 (AID 984);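 also: cells exposed to compound for 24 hours at 37 °C; nearly all actives have a fitted effect of over 55% in size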
Summary of the method: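 Cells were seeded at 2500 per well and rested 5 hr before a 24 hr compound exposure at 37 C. Viability was then gauged as cellular ATP by luciferase luminescence, with AC50 values fitted to the Hill equation.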

[8] = Cell Viability - LYMP2-018 (AID 985); also: nearly all actives have a fitted effect of over 50% in size
Summary of the method: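 Acute cytotoxicity is scored as a concentration-dependent drop in intracellular ATP after 24 hr exposure of the lymphoblastoid line in complete culture medium, measured by luciferase luminescence. Potency is expressed as AC50 from Hill modelling.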

[9] = Cell Viability - LYMP2-020 (AID 986);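 also: cells exposed to compound for 24 h at 37 °C; nearly all actives have a fitted effect of over 55% in size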
Summary of the method: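 Acute cytotoxicity in a human lymphoblastoid line is scored as a concentration-dependent fall in cellular ATP after 24 hr at 37 C in complete medium. The positive control is tetraoctylammonium bromide, and potency is given as Hill-fit AC50.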

[10] = Cell Viability - LYMP2-022 (AID 987); also: nearly all actives have a fitted effect of over 55% in size
Summary of the method: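 Acute toxicity in a human lymphoblastoid line is scored as decreased intracellular ATP after 24 hr compound treatment at 37 C. ATP is measured by CellTiter-Glo luminescence; curves are fitted with the Hill equation to give AC50.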
Potency is read from the fitted curve at half-maximal effect.

| SMILES | Potency [1] | Potency [2] | Potency [3] | Potency [4] | Potency [5] | Potency [6] | Potency [7] | Potency [8] | Potency [9] | Potency [10] |
| --- | --- | --- | --- | --- | --- | --- | --- | --- | --- | --- |
| Nc1ccc(C(=O)O)cc1 | inactive | inactive | inactive | inactive | inactive | inactive | inactive | inactive | inactive | inactive |
| O=C(O)CCCCC(=O)O | inactive | inactive | inactive | inactive | inactive | inactive | inactive | inactive | inactive | inactive |
| C=C(CC)C(=O)c1ccc(OCC(=O)O)c(Cl)c1Cl | – | – | – | – | 39.8 µM (active) | – | 39.8 µM (active) | 39.8 µM (active) | – | 39.8 µM (active) |
| Oc1c(Cl)cc(Cl)cc1Sc1cc(Cl)cc(Cl)c1O | – | – | – | 31.6 µM (active) | – | – | 39.8 µM (active) | – | 31.6 µM (active) | – |
| CCCCCCc1ccc(O)cc1O | inactive | inactive | inactive | inactive | inactive | inactive | inactive | inactive | inactive | inactive |
| CC/C(=C(/CC)c1ccc(O)cc1)c1ccc(O)cc1 | inactive | inactive | inactive | inactive | – | inactive | inactive | inactive | inactive | inactive |
| CC(O)C(=O)O (stereo unspecified) | inactive | inactive | inactive | inactive | inactive | inactive | inactive | inactive | inactive | inactive |
| COc1cccc2c1C(=O)c1c(O)c3c(c(O)c1C2=O)C[C@@](O)(C(=O)CO)C[C@@H]3O[C@H]1C[C@H](N)[C@H](O)[C@H](C)O1 | 0.501 µM (active) | 0.251 µM (active) | 1 µM (active) | – | 0.199 µM (active) | 0.316 µM (active) | 0.251 µM (active) | 0.158 µM (active) | 0.316 µM (active) | 0.251 µM (active) |
| Cc1c2oc3c(C)ccc(C(=O)N[C@@H]4C(=O)N[C@H](C(C)C)C(=O)N5CCC[C@H]5C(=O)N(C)CC(=O)N(C)[C@@H](C(C)C)C(=O)O[C@@H]4C)c3nc-2c(C(=O)N[C@@H]2C(=O)N[C@H](C(C)C)C(=O)N3CCC[C@H]3C(=O)N(C)CC(=O)N(C)[C@@H](C(C)C)C(=O)O[C@@H]2C)c(N)c1=O (I: T[dV]P[Sar][NMeV] / II: T[dV]P[Sar][NMeV]; ester I:1-I:C, II:1-II:C; linker I:N-II:N via Actinocin(9to1)) | – | – | – | – | – | – | – | – | 0.0063 µM (active) | 0.0126 µM (active) |
| COc1cccc2c1C(=O)c1c(O)c3c(c(O)c1C2=O)C[C@@](O)(C(C)=O)C[C@@H]3O[C@H]1C[C@H](N)[C@H](O)[C@H](C)O1 | – | – | – | – | 0.158 µM (active) | – | – | 0.158 µM (active) | 0.501 µM (active) | 0.1 µM (active) |
| Oc1c(I)cc(Cl)c2cccnc12 | inactive | – | – | – | – | – | – | – | – | – |
| O=C1OC(c2ccc(O)cc2)(c2ccc(O)cc2)c2ccccc21 | inactive | inactive | inactive | inactive | inactive | inactive | inactive | inactive | inactive | inactive |
| Oc1ccc(O)cc1 | inactive | – | – | 50.1 µM (active) | 50.1 µM (active) | inactive | inactive | – | 50.1 µM (active) | 39.8 µM (active) |
| NC(=NCCCCCCN=C(N)/N=C(\N)Nc1ccc(Cl)cc1)/N=C(\N)Nc1ccc(Cl)cc1 | – | – | 39.8 µM (active) | 39.8 µM (active) | 39.8 µM (active) | 39.8 µM (active) | 50.1 µM (active) | 39.8 µM (active) | 39.8 µM (active) | 39.8 µM (active) |
| CC(=O)O[C@]1(C(C)=O)CC[C@H]2[C@@H]3C[C@H](C)C4=CC(=O)CC[C@]4(C)[C@H]3CC[C@@]21C | – | – | 39.8 µM (active) | 39.8 µM (active) | 31.6 µM (active) | – | 39.8 µM (active) | 39.8 µM (active) | – | 39.8 µM (active) |
| CC(=O)Oc1ccc(C(c2ccc(OC(C)=O)cc2)c2ccccn2)cc1 | inactive | inactive | inactive | inactive | inactive | inactive | inactive | inactive | inactive | inactive |
| CN(C)/N=N/c1nc[nH]c1C(N)=O | inactive | inactive | inactive | inactive | inactive | inactive | inactive | inactive | inactive | inactive |
| C=CCc1ccc(O)c(OC)c1 | inactive | inactive | inactive | inactive | inactive | inactive | inactive | inactive | inactive | inactive |
| COC1=CC(=O)C[C@@H](C)[C@]12Oc1c(Cl)c(OC)cc(OC)c1C2=O | inactive | inactive | inactive | inactive | inactive | inactive | inactive | inactive | inactive | inactive |
| C[C@]12CC[C@@H]3c4ccc(O)cc4CC[C@H]3[C@@H]1CC[C@@H]2O | inactive | – | inactive | inactive | inactive | inactive | inactive | – | inactive | inactive |
| O=c1ccc2ccccc2o1 | inactive | inactive | inactive | inactive | inactive | inactive | inactive | inactive | inactive | inactive |
| CC(C)(C)CC(C)(C)c1ccc(OCCOCC[N+](C)(C)Cc2ccccc2)cc1 | 39.8 µM (active) | 25.1 µM (active) | 25.1 µM (active) | 31.6 µM (active) | 20 µM (active) | 31.6 µM (active) | 31.6 µM (active) | 25.1 µM (active) | 25.1 µM (active) | 15.8 µM (active) |
